Screen size: about 360,000 compounds; about 7,500 (2.1%) were called active. A call without a number means that no potency is given here. Inconclusive results (about 8%) are left out. This excerpt belongs to a sample that is enriched for actives. Values without a mark were called inactive. Calls come from the whole dose curve; as a rule, active = well fitted cell-killing curve with a large enough effect; inconclusive = small, poorly fitted or top-dose-only effect, or effect the other way, or another doubt; inactive = no such curve, though single readings can be large or run the other way.
Potency is the fitted concentration of half-maximal effect.

The nature of the experiment: qHTS for induction of synthetic lethality in tumor cells producing 2HG: qHTS for the HT-1080-IDH1KD cell line. As to conditions: HT-1080 IDH1 knockdown viability, ATP luminescence, 48 h; series mostly up to 46.1 µM. Summed up:
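Knockdown cells (IDH1KD HT-1080) received compounds 2 h after plating at 750 cells/well and were kept 48 h at 37 °C in 5% FBS RPMI. A CellTiter-Glo luminescence read gave % activity for curve fitting.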
In general terms: Quantitative high-throughput screening tests each substance at several concentrations.
With `CC1(C(=O)Nc2cccnc2)Cc2c(-c3ccccc3)ccnc2O1` (stereo not given), the Potency entry is “inactive”.

Turning to `CC1(C(=O)NS(=O)(=O)c2ccc3ccccc3c2)CCN1C(=O)C1(c2ccc(Cl)cc2)CCC1` (stereo not given), the Potency entry is “inactive”.

For the compound `O=C(Cc1ccc(Br)cc1)NCCc1ccccc1`, the Potency result was “inactive”.

Regarding `C[C@@H]1CN([C@H](C)CO)C(=O)CCCn2cc(nn2)CO[C@H]1CN(C)S(C)(=O)=O`, the Potency result is “inactive”.

As for `C[C@@H]1CN([C@@H](C)CO)C(=O)CCCn2nncc2CO[C@H]1CN(C)Cc1ccc(C(F)(F)F)cc1`, the Potency result was “inactive”.

On to `CN1CN(C)c2ccc([N+](=O)[O-])c3cccc1c23`, for which the Potency result was “inactive”.

In the case of `O=S1(=O)CC(N2CCC(Cc3ccccc3)CC2)CN1Cc1ccccc1` (stereo not given), the Potency entry is “inactive”.

As for `COc1ccc(C)c(Cn2c(-c3nonc3N)nc3ccccc32)c1`, the Potency is 5.17 µM (active).

`CC(C)(C)c1ccc(S(=O)(=O)NC(=O)C2(C)CCN2C(=O)CC2CC2)cc1` (stereo not given): the Potency entry was “inactive”.

Regarding `CS(=O)(=O)Nc1cccc(C2=NN(C(=O)c3cccc(F)c3)C(c3cccs3)C2)c1` (stereo not given), the Potency entry is “inactive”.

As for `CCOC(=O)[C@]12CCCC=C1N(CCC1=CCCCC1)C(=O)[C@H](CC(=O)N1CCCCC1)C2`, the Potency result is “inactive”.

For `O=C1C(=O)N(CC2COc3ccccc3O2)c2ccccc21` (stereo not given), the Potency entry was “inactive”.

`CCCCc1nnc(NC(=O)CS(=O)(=O)Cc2ccccc2)s1`: the Potency entry was “inactive”.

On to `O=C(O)C1CCCN1c1nc(Cl)ccc1[N+](=O)[O-]` (stereo not given), for which the Potency entry was “inactive”.

For the compound `Cc1ccc(C)c(NC(=O)CCC(=O)NNC(=O)c2cccs2)c1`, the Potency entry is “inactive”.

Take `CCC(=O)N1CCC(C)(C(=O)Nc2cc(OC)c(OC)c(OC)c2)C1` (stereo not given): the Potency result is “inactive”.

As to `CCOC(=O)/C(=N\Nc1cc(Cl)ccc1Cl)N1CCN(C)CC1`, the Potency is 20.6 µM (active).

As to `O=C(c1ccc2c(=O)n(Cc3ccco3)c(=S)[nH]c2c1)N1CCCC1`, the Potency entry was “inactive”.

In the case of `Cn1cccc1/C=N/NC(=O)c1ccc(OC(F)(F)C(F)F)cc1`, the Potency result was “inactive”.

`Cn1cc(CN2CCC(C(O)CCc3ccccc3)CC2)c(-c2ccccc2F)n1` (stereo not given): the Potency result was “inactive”.

For `COc1ccccc1CC1(C)C(=O)Nc2ccc(OC(F)(F)F)cc21` (stereo not given), the Potency entry is “inactive”.

Turning to `Brc1ccc2c(c1)[C@H]1OCC[C@H]1[C@@H](c1cccs1)N2`, the Potency was 9.2 µM (active).

Turning to `Cc1ccc2nc(N(CCN(C)C)C(=O)C3=COCCO3)sc2c1`, the Potency result was “inactive”.

For `Cc1nc2nc(CSc3nc4ccccc4s3)cc(=O)n2[nH]1`, the Potency result was “inactive”.

`CCCCOC(=O)Nc1nnc(CC(=O)NCc2ccccc2)s1`: the Potency is 5.17 µM (active).

Regarding `C[C@H]1CN([C@@H](C)CO)C(=O)CCCn2nncc2CO[C@@H]1CN(C)Cc1ccc(Oc2ccccc2)cc1`, the Potency result was “inactive”.

On to `CNC[C@H]1OCc2cnnn2CCCC(=O)N([C@H](C)CO)C[C@@H]1C`, for which the Potency entry is “inactive”.

With `CCCC(O)(CCC)C(=O)NN(C(=O)CCl)c1cccc(C)c1`, the Potency was 5.17 µM (active).

Consider `CCOC(=O)C1CCN(CCC(=O)Nc2cccc(C)c2)CC1`, for which the Potency result was “inactive”.

Turning to `CC(OC(=O)c1cccc(S(=O)(=O)N2CCOCC2)c1)C(=O)NCC1CCCCC1` (stereo not given), the Potency entry is “inactive”.

As to `C[C@]12CC[C@H](O)CC1=CCC1C2CC[C@@]2(C)C1CC[C@@H]2NC(=O)CCC(=O)O` (stereo not given in full), the Potency entry was “inactive”.

For the compound `Cc1ccc(-c2nc3c(Cl)cc(C(F)(F)F)cn3c2Cc2cccc(Cl)c2)cc1`, the Potency result was “inactive”.

For `O=S1(=O)CC(N2CCN(Cc3ccccc3F)CC2)CN1Cc1cn(Cc2cccc(C(F)(F)F)c2)nn1` (stereo not given), the Potency result is “inactive”.

Take `CC(C)NC(=O)N1Cc2cc(C(=O)NCC(F)(F)F)nc(-c3cccc(-c4cc5ccccc5o4)c3)c2[C@@H]1CCO`: the Potency entry was “inactive”.

As to `O=C(C[C@H]1C[C@H]2c3cc(NS(=O)(=O)c4ccc(F)cc4)ccc3O[C@H]2[C@H](CO)O1)NCc1cc(F)ccc1F`, the Potency entry is “inactive”.

As to `COc1c(C)cc(C(O)c2ncc(-c3cccc(C(F)(F)F)c3)[nH]2)cc1C` (stereo not given), the Potency entry is “inactive”.

Take `Cc1cc(=O)c2ccc(NC(=O)c3ccccc3)cc2[nH]1`: the Potency entry is “inactive”.

With `CN(c1ccccc1)S(=O)(=O)c1ccc(Cl)c(C(=O)NCCc2c[nH]c3ccccc23)c1`, the Potency entry was “inactive”.

Take `COc1cc(C)c(CN2CCN(C(=O)CCC(=O)c3ccc(C)s3)CC2)cc1OC`: the Potency result is “inactive”.

As to `Cc1sc2ncnc(SCC(=O)NC3CCS(=O)(=O)C3)c2c1C` (stereo not given), the Potency result was “inactive”.

Regarding `O=C(NCc1cccnc1)C(=O)Nc1nc(-c2ccccc2)cs1`, the Potency was 4.61 µM (active).

With `CCOc1ccc(CCN2C(=O)C(=O)N([C@@H](CC(C)C)CN3CCC[C@H]3CN3C(=O)C(=O)NC[C@@H]3Cc3ccccc3)C[C@@H]2CC(C)C)cc1`, the Potency entry is “inactive”.

On to `O=C(OC1CC2CC1[C@H]1CCCCN1C2=O)N1CCOCC1` (stereo not given in full), for which the Potency result is “inactive”.

Consider `CCCc1c(C)nc2scc(-c3ccc(Cl)cc3)n2c1=O`, for which the Potency result is “inactive”.

In the case of `O=C(Nc1cccc(C(=O)O)c1)/C(=C\c1ccccc1)NC(=O)c1ccc(Br)o1`, the Potency result is “inactive”.

Turning to `COc1cc(NC(=O)c2cc(-c3ccc(F)cc3OC(C)C)n[nH]2)cc(OC)c1OC`, the Potency entry was “inactive”.

As to `C[C@H](O)[C@@H]1C(=O)N2CCc3c([nH]c4ccccc34)[C@@H]2C[C@@H]1N(C)C(=O)Nc1ccc(F)cc1`, the Potency entry is “inactive”.

`Nc1c(C(=O)NCc2ccccc2)nnn1Cc1cccc(Cl)c1`: the Potency was 14.6 µM (active).

As for `O=C(CSc1ncn[nH]1)Nc1ccc(Br)cc1Br`, the Potency entry is “inactive”.

In the case of `CCCCN1C[C@H](c2ccc(Br)cc2)[C@@H](CC(=O)Nc2ccc(Br)cc2)C1=O`, the Potency entry was “inactive”.

Turning to `Cn1c(COc2ccc(Cl)cc2)nc2ccccc2c1=O`, the activity, negative = toxicity was 4.13% [at 9.24 µM].

Consider `COc1ccc(-n2c(-c3ccc(Cl)cc3)n[nH]c2=S)c(OC)c1`, for which the Potency result is “inactive”.

Consider `CC(C)Cn1cc(-c2cncc3nccn23)cn1`, for which the Potency result was “inactive”.

For the compound `Cc1ccccc1OS(=O)(=O)c1cccc([N+](=O)[O-])c1`, the Potency result was “inactive”.

As for `O=C(Cc1ccccc1)NCc1ccc(F)cc1`, the Potency result is “inactive”.

As for `Cc1ccc([C@H]2N[C@]3(CCCN(CC4CCCCC4)C3=O)[C@H]3C(=O)N(Cc4ccccc4)C(=O)[C@@H]23)cc1`, the Potency result is “inactive”.

`O=C(Nc1cccc2ccccc12)c1[nH]c(-c2ccccc2)c2c1C(=O)N(C1CC1)C2=O`: the Potency result is “inactive”.

In the case of `CCC(C)Sc1nc2c(c(=O)[nH]c(=O)n2C)n1CC(O)COc1cccc2ccccc12` (stereo not given), the Potency result was “inactive”.

With `O=C1NC[C@@H](CCCCN2CCN(CCc3ccc(O)cc3)C(=O)C2=O)N(CC2CCCCC2)C1=O`, the Potency result is “inactive”.

On to `CCN(CC)CCn1c2ccc(Cl)cc2c2nc(C)sc21`, for which the Potency entry is “inactive”.

On to `Cc1ccc(S(=O)(=O)N2CCC(=O)N([C@H](COCc3ccccc3)C(C)C)CC2)cc1`, for which the Potency result is “inactive”.

On to `CC(=O)OC1CCC2(C)C(=CCC3C4CC(=O)N(O)C(=O)C4(C)CCC32)C1` (stereo not given), for which the Potency was 25.9 µM (active).

As to `CCOC(=O)C1=C(c2ccc(OC)cc2)C(=O)c2ccccc2C1=O`, the Potency is 7.31 µM (active).

Consider `CC/C(=N\NC(=S)NC(C)C)c1ccc(OC(F)F)cc1`, for which the Potency entry was “inactive”.

As to `COc1ccccc1-c1cc2nc(NCc3cccc(Cl)c3)ccn2n1`, the Potency entry is “inactive”.

Turning to `CC(C)(C)C1CCc2c(sc3nc(SCC(N)=O)nc(N)c23)C1` (stereo not given), the Potency is 32.6 µM (active).

As to `COc1ccc(OC)c(CN2C(=O)CCC2(C)c2nnnn2Cc2ccccc2)c1` (stereo not given), the Potency result is “inactive”.

Take `COC(=O)c1ccc(NC(=O)c2ccccc2NS(=O)(=O)c2ccccc2)cc1`: the Potency is 11.2 µM (active).

Take `COc1ccc(NC(=O)c2nc(-n3nc(C)cc3C)ccc2Cl)cc1Cl`: the Potency result is “inactive”.

As for `COc1ccc(C(=O)NCC[N+](C)(C)C)cc1`, the Potency entry is “inactive”.

Take `Cc1cc(Br)ccc1NC(=O)CCCOc1cc(=O)n(C)c2ccccc12`: the Potency result was “inactive”.

Take `N#Cc1ccc(C(C(=O)NCc2ccccc2)n2c(=O)c(-c3ccco3)nc3ccccc32)cc1` (stereo not given): the Potency entry was “inactive”.

With `O=C(Nc1cccc2ccccc12)NC1CC1`, the Potency result is “inactive”.

As to `COc1cc(Br)cc(/C=N/c2ncn[nH]2)c1O`, the Potency is 15.8 µM (active).

As to `CCCCCn1nnnc1-c1nc2cc3ccccc3cc2[nH]c1=O`, the Potency is 7.31 µM (active).

With `COc1cc(OC)c(C(=O)NCc2ccc3c(c2)OCO3)cc1OC`, the Potency result was “inactive”.

`COc1ccc(NC(=O)c2cc(=O)[nH]c3ccccc23)cc1S(=O)(=O)N1CCOCC1`: the Potency entry is “inactive”.

As to `NS(=O)(=O)c1ccc(NC(=O)CSc2nnc3c(n2)[nH]c2ccccc23)cc1`, the Potency entry was “inactive”.

As to `Fc1cccc(Cc2c(-c3ccc(Cl)cc3)nc3ccc(Cl)cn23)c1`, the Potency entry is “inactive”.

For `Cc1nc2ccccc2nc1CC(O)(c1ccccc1)c1ccccc1`, the Potency entry is “inactive”.

Turning to `Cc1[nH]c(=O)c(C(=O)/C=C/c2ccccc2)c2c1CCCC2`, the Potency was 3.98 µM (active).

Consider `CCC(=O)N1CCN(c2ccccc2NC(=O)COc2cccc(C)c2C)CC1`, for which the Potency result was “inactive”.

For the compound `O=C(/C=C/c1cn(-c2ccccc2)nc1-c1ccc2c(c1)OCCO2)NCCCN1CCOCC1`, the Potency is 20.6 µM (active).

Regarding `CCOC(=O)C1CCCN(C(=O)c2cc(-c3cccs3)oc2C)CC1` (stereo not given), the Potency result was “inactive”.

Turning to `Cc1cccc(NC(=O)c2nnn(-c3cccc(C(F)(F)F)c3)c2N)c1`, the Potency entry is “inactive”.

On to `O=NN(CCCl)C(=O)NCCc1cccc[n+]1[O-]`, for which the Potency entry was “inactive”.

`CC1=C/C(=N\OS(=O)(=O)c2ccccc2)C=CC1=O`: the Potency was 20 µM (active).

On to `CCOc1ccc(NC(=O)c2cc(C)nc3ccccc23)cc1`, for which the Potency result is “inactive”.

Take `CC(OC(=O)c1ccc2ccccc2n1)C(=O)c1ccccc1` (stereo not given): the Potency entry is “inactive”.

In the case of `Cc1cc(C)n(CC(O)CN(c2ccccc2)S(=O)(=O)c2ccc3ccccc3c2)n1` (stereo not given), the Potency entry was “inactive”.

`O=C(NCCN1CCOCC1)C1CCN(S(=O)(=O)c2ccccc2)CC1`: the Potency entry was “inactive”.

For the compound `COc1ccc(/C=N/NC(=O)c2ccccc2)cc1OS(=O)(=O)c1ccccc1`, the Potency is 20.6 µM (active).

For `C[C@H]1CN(c2ccc(Br)cc2)C(=O)[C@@H]1CC(=O)Nc1ccc(Br)cc1`, the Potency result was “inactive”.

As for `CC1=CC(C)(C)NC(=S)N1c1ccccc1`, the Potency was 11.2 µM (active).

For the compound `C[C@H]1CN([C@@H](C)CO)C(=O)c2cc(-c3ccccc3F)cnc2O[C@H]1CN(C)C(=O)C1CCOCC1`, the Potency result is “inactive”.

For `CC1(C(=O)NS(=O)(=O)c2ccccc2Cl)CCN1C(=O)c1cccc(F)c1` (stereo not given), the Potency result is “inactive”.

As to `Cc1ccc(-c2nc3ccccn3c2Nc2ccc(F)cc2)o1`, the Potency entry is “inactive”.

`Cc1cccc(-n2cc(CN3CCN(C(=O)c4ncn[nH]4)CC3)c(-c3cccc(F)c3)n2)c1`: the Potency result was “inactive”.

For the compound `Nc1cc(C(=O)N2CCN(c3ccccc3Cl)CC2)ccc1N1CC2CC(C1)c1cccc(=O)n1C2` (stereo not given), the Potency entry was “inactive”.

As to `CC(C)C1CCN(C(=O)C2CCC(=O)N(C3CCCCCC3)C2)CC1` (stereo not given), the Potency entry is “inactive”.

The values are drawn from PubChem BioAssay AID686971 (National Center for Advancing Translational Sciences (NCATS), 2013).
